Results filed as inconclusive are left out. Values without a mark were called inactive. The source made the active and inactive calls. Calls come from the whole dose curve; as a rule, active = well fitted cell-killing curve with a large enough effect; inconclusive = small, poorly fitted or top-dose-only effect, or effect the other way; inactive = flat fitted curve, though single readings scatter.
Assay: Identifying Small Molecule Inhibitors of Pancreatic Cancer Stem Cells (SN12C, Spheroid) (AID 1259360);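 for viability (% of control): 100% = DMSO-treated cells and 0% = wells without cells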
Conditions: Potency: SN12C spheroid viability; series mostly up to 46.1 µM; viability (% of control): at the top concentration
From the text: Progenitor-like cancer cells, often referred to as cancer stem cells (CSC), are believed to be the drivers of therapeutic resistance and rapid recurrence. CSCs are postulated to reside in specific niches characterized by low oxygen tension, limited nutrient supply, and high redox load. Selectively targeting CSC, alone or in combination with cytotoxic agents, as a means to produce durable remissions is an appealing concept. Modeling these cells in in vitro setting is an important step in finding new therapies and/or targets. Multiple reports highlight that forcing cells in culture into 3-dimensionaly architectures (spheroids) re-establishes key progenitor-like transcriptional signatures. Pancreatic cancer is among the diseases with the most dismal outlook which is driven, largely, by recurance following front-line therapies. […] In hopes of deriving new insight into the targeting of these pancreatic CSCs we examined three established pancreatic cancer cell lines in cytotoxicity assays versus a collection of approved and investigational drugs. Importantly, we screened these lines as traditional monolayer (2D) and spheroid (3D) formats to gain an appreciation of agents with differential activity.
Multicellular tumor spheroids from Panc1, MiaPaCa-2, and the primary low-passage tissue culture line SB.06 were seeded in stem cell media (SCM) in nonadherent 6-well plates coated with hydrogel (Corning Life Sciences, Chelmsford, Mass) and pancreatic spheres generated for 14 days before screening. Cells were seeded into 1536-well solid-bottom white tissue culture treated Greiner Bio One Plates (789173-F) using a MultiDrop Combi (Thermofisher Scientific) dispenser and a small sterile cassette. One column was media alone to be used as a :"no cells" control. The plates were then covered with sterilized stainless steel gasketed lids from Kalypsys. After allowing cells to attach for 4 hours, 23 nL of test compound or control (negative control DMSO and positive control 9.2 uM Bortezomib-final) were added from a 1536-well polypropylene compound source plate to each well using a 1536 head pin tool from Kalypsys. Cells were then incubated for 48 hours at 37C, 95% relative humidity and 5% CO2. After 48 hours, plates were removed from the incubator and 3 uL of CellTiter-Glo (Promega) was added using an Aurora Flying Reagent Dispenser Bioraptor. Plates were incubated at room temperature for 10 minutes prior to reading the luminescence on the Viewlux (PerkinElmer). The relative luciferase units are used to calculate the percent activity using the activity of DMSO in the cells and no cells columns for normalization of no inhibition and full inhibition respectively.
Potency is the fitted concentration of half-maximal effect.

SMILES	viability (% of control)	Potency
CC(C)(C)c1cc(C(=O)O)c(NC(=O)Nc2ccc3[nH]ncc3c2)s1	103%	
CN(C)Cc1ccc(-c2nc3cccc4c3n2CCNC4=O)cc1	101%	
CN1CCN(CCOc2cc(OC3CCOCC3)c3c(Nc4c(Cl)ccc5c4OCO5)ncnc3c2)CC1		18.7 µM (active)
CO[C@@H](C(=O)N1Cc2[nH]nc(NC(=O)c3ccc(N4CCN(C)CC4)cc3)c2C1)c1ccccc1	95.8%	
O=C(Nc1cc(Cl)cc2c1[nH]c1cnccc12)c1cccnc1	102%	
O=C(N[C@@H](c1ccccc1)[C@@H]1CCCCN1)c1cccc(C(F)(F)F)c1Cl	106%	
OC[C@H]1O[C@@H](n2cnc3c2NC=NC[C@@H]3O)C[C@H]1O	92.9%	
CO[C@H]1C=CC=C(C)C(=O)NC2=CC(=O)C(NCCN(C)C)=C(C[C@@H](C)C[C@H](OC)[C@@H](O)[C@@H](C)C=C(C)[C@@H]1OC(N)=O)C2=O		0.0059 µM (active)
COc1cc(N2CCC(N3CCN(C)CC3)CC2)ccc1Nc1ncc(Cl)c(Nc2ccccc2S(=O)(=O)C(C)C)n1		20.9 µM (active)
O=C(O)c1ccc(-c2cc3cccnc3c(-c3ccc4nonc4c3)n2)cc1	102%	
COc1ccc(C2CC(c3ccccc3)=NN2c2ccc(S(N)(=O)=O)cc2)cc1 (stereo not given)	106%	
O=C1C(Cl)=C(NCCN2CCOCC2)C(=O)c2ncccc21		14.8 µM (active)
CC(C)(C(=O)NCC(F)(F)C(F)(F)F)C(=O)N[C@@H]1C(=O)Nc2ccccc2-c2ccccc21	106%	
CS(=O)c1ccc(-c2nc(-c3ccc(F)cc3)c(-c3ccncc3)[nH]2)cc1 (stereo not given)	95.2%	
CCOC(CN1C(=O)[C@](CC(=O)Nc2ccc(C)cc2)(NC(=O)Nc2ccc(C)cc2)c2ccccc21)OCC		18.7 µM (active)
Clc1ccc(-c2nc3sccn3c2C=NOCc2ccc(Cl)c(Cl)c2)cc1	96.1%	
CC(C)(C)COc1ccc(-n2cc(C(=O)O)cn2)cc1C#N	97.3%	
CC(C)(C)C(=O)Oc1ccc2c(c1)nc(NC(=O)c1cccc([N+](=O)[O-])c1)n2CCCO	81.1%	
CC1=C(/C=C/C(C)=C/C=C/C(C)=C/C(=O)Nc2ccc(O)cc2)C(C)(C)CCC1		23.5 µM (active)
CC(C)[C@H](CO)Nc1nc(Nc2ccc(C(=O)O)c(Cl)c2)c2ncn(C(C)C)c2n1	108%	

Source: PubChem BioAssay (NCATS)
